# Assay results from PubChem BioAssay AID430 (Sanford-Burnham Center for Chemical Genomics, 2006).
# Out of some 63,000 compounds screened, about 1,100 (1.7%) were called active. This is one part of a sample in which actives are shown more often than they occur. Measured potencies and affinities stand elsewhere. Values without a mark were called inactive. Cut-off read from the data, not from the text of the source: active = cytotoxicity above about 50%; inactive = the rest.
# Assay: HPDE-C7 pancreatic duct cell viability loss – fluorescence, HTS (AID 430);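 note: cells exposed to compound for 48 hours before viability readout; 0% = vehicle and 100% = reference cytotoxic drug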
# Conditions: HPDE-C7 pancreatic duct cells viability, at 10 µM, active compounds read high
row,SMILES,cytotoxicity
1,COc1ccc(Nc2oc(-c3ccccc3Cl)nc2C#N)cc1,57.9% (active)
2,CC(C)(O)c1cc(=O)sc2nc3ccccc3n12,-13.4%
3,COc1ccccc1-n1c(SC)nc(O)cc1=O,4.6%
4,CCOc1cc(C2C(C#N)=C(N)Oc3n[nH]c(CC)c32)ccc1OCCN1CCOCC1 (stereo unspecified),-1.8%
5,c1ccc2[nH]c(CN3CCN(c4ncnc5c4oc4ccccc45)CC3)nc2c1,-2.8%
6,CCCN(CC1CC1)C(=O)Nc1ccccc1C,-9.7%
7,CN1CC2(Cc3c1ccc1ccccc31)C(=O)OC(C)(C)OC2=O,80.9% (active)
8,CCOC(=O)CSC1=C(C#N)C(c2sccc2C)CC(=O)N1 (stereo unspecified),63.5% (active)
9,CCOC(=O)c1[nH]c(C)c(C(=O)c2cc(F)ccc2F)c1C,72.2% (active)
10,Cc1ccc2[nH]c3c(c2c1)CN(C(=O)CN1CCN(c2ccccc2)CC1)CC3,26.1%
11,Cc1cc(C(=O)Nc2sc3c(c2C#N)CCCC3)no1,-1.6%
12,C=C(C)CSc1nc2ncccc2[nH]1,-0.6%
13,CC1(C)CC(=O)C2=C(C1)N(CCN1CCOCC1)C1=C(C(=O)CC(C)(C)C1)C2c1cccc(Cl)c1,3.8%
14,C=CCNc1nc(NCc2ccccc2)c(C#N)c2c1CN(C)CC2,14.5%
15,COc1cc2c(=O)n(Cc3ccco3)c(=O)n(CC(=O)c3cccc(Br)c3)c2cc1OC,55% (active)
16,O=c1[nH]c2cc3c(cc2cc1CN(CCCO)Cc1nnnn1Cc1ccc(F)cc1)OCO3,-1.2%
17,O=C(NCc1ccco1)c1cc2ccccc2c(=O)o1,-3.4%
18,COc1ccc(-c2cnc(SCC(=O)Nc3ccc4c(c3)OCO4)n2Cc2ccco2)cc1,5%
19,Oc1ccccc1-c1cc(-c2ccccc2Cl)[nH]n1,-4.7%
20,CCOCC(=O)Nc1nnc(Cc2ccc(OC)c(OC)c2)s1,-11.9%
21,O=c1c(C=NCCCn2ccnc2)c(-c2ccccc2)[nH]n1-c1nc2ccccc2s1,57.5% (active)
22,CCN=C1SC(CC(=O)Nc2ccc(C(F)(F)F)cc2)C(=O)N1CC (stereo unspecified),-10.9%
23,Cc1ccc(S(=O)(=O)C2(C(=O)N3CCCCCC3)CC2)cc1,6%
24,CCOCC(=O)Nc1cccc(NC(C)=O)c1,-3.5%

row,SMILES,cytotoxicity
1,COc1ccc2cc3c(N)c(C(=O)NCc4ccco4)sc3nc2c1,-0.3%
2,O=C(Nc1ccccc1N1CCCC1)c1ccc(Br)o1,1.2%
3,O=C(O)C1CCCCC1C(=O)OCCCCOC(=O)C1CCCCC1C(=O)O (stereo unspecified),3.9%
4,Cc1ccc(-n2c(=O)cc(N3CC(C)CC(C)C3)[nH]c2=O)cc1 (stereo unspecified),-15.2%
5,COc1ccc2[nH]c3c(N4CCN(Cc5ccc6c(c5)OCO6)CC4)ncnc3c2c1,50.6% (active)
6,CCOC(=O)CNC(=O)C(Cc1ccccc1)NS(=O)(=O)c1cccs1 (stereo unspecified),2.5%
7,Cc1cc(C)n(S(=O)(=O)c2ccc3ccccc3c2)n1,28.5%
8,CCS(=O)(=O)Nc1ccc(Cc2ccncc2)cc1,-12.1%
9,O=C(Cn1cc2c(n1)CCCC2)NCCc1ccccc1,-13%
10,Cc1cc2c(c(N3CCOCC3)n1)C(=O)OC2,-1.9%
11,Cc1ccc(Cn2c(=O)c3ccccc3n3c(CCC(=O)O)nnc23)cc1,23%
12,CC(CCc1ccccc1)NC(=O)C1CCN(S(=O)(=O)N2CCCCC2)CC1 (stereo unspecified),-21.3%
13,Oc1c(-c2cc(-c3ccco3)[nH]n2)ccc2ccccc12,1.8%
14,O=C(COC(=O)c1n[nH]c2ccccc12)NC(=O)NCc1ccco1,-1.6%
15,O=C(Nc1nnc(-c2cccs2)o1)c1cccc(C(F)(F)F)c1,78.7% (active)
16,O=C(CSc1nnnn1Cc1ccccc1)N1CCN(c2ccccc2)CC1,7.7%
17,CC(C)(C)C1CCC2(CC1)C(C#N)=C(SCC(=O)NC1CCCCC1)NC(=O)C2C#N (stereo unspecified),58.7% (active)
18,COc1ccc(OC)c(Nc2nc(-c3sc(N)nc3C)cs2)c1,34.5%
19,O=C(CCNS(=O)(=O)c1cccs1)Nc1ccccc1F,-34.3%
20,Cc1cnc(NC(=O)CSc2ncc(-c3ccccc3)n2Cc2ccco2)s1,-1%
21,CC(C)COc1cccc(C(=O)Nc2ccc(S(=O)(=O)N3CCOCC3)cc2)c1,16.1%
22,CCOC(=O)Nc1ccc2c(c1)N(C(=O)CN1CCN(C)CC1)c1ccccc1S2,5.2%
23,CCc1nnc(NC(=O)CCN2C(=O)c3ccccc3S2(=O)=O)s1,-4.2%
24,CCOC(=O)N1CCN(C(=O)CSc2nnc(Cc3cccn3C)n2CCc2ccccc2)CC1,-10.2%

row,SMILES,cytotoxicity
1,Clc1ccccc1Cn1nnc2c(Nc3ccccc3)ncnc21,-6.8%
2,Cc1cc(C)cc(N2CCCn3c2nc2c3c(=O)n(CCN3CCOCC3)c(=O)n2C)c1,-6.7%
3,Cc1nc2cc(C(F)(F)F)ccc2n1C1CCN(CC(=O)N2CCOCC2)CC1,1.2%
4,COC(=O)C1CCN(C(=O)C(C)Oc2ccc(Cl)cc2Cl)CC1 (stereo unspecified),-16.4%
5,COc1cc(NC(=O)Nc2cccc(Cl)c2)c(OC)cc1NC(=O)CN1CCCCC1,83.1% (active)
6,CC(OC(=O)c1cccc(NS(C)(=O)=O)c1)C(=O)Nc1ccc(N2CCOCC2)cc1 (stereo unspecified),-30.2%
7,Cn1c(C(=O)NC2CCCC2)cc2c(=O)n(C)c3ccccc3c21,3.5%
8,Cc1ccc(C2C3CN(C(C)C)CC=C3C(C#N)=C(N)C2(C#N)C#N)cc1 (stereo unspecified),-0.7%
9,COc1ccc(OC)c(C(c2nnnn2CC2CCCO2)N2CCN(C3CCCC3)CC2)c1 (stereo unspecified),-10.4%
10,CCN(C(=O)c1ccc(C(C)(C)C)cc1)c1nnc(Cn2nnc3ccccc32)s1,81.9% (active)
11,CCOC(=O)c1sc(NC(=O)c2cc3c(C)nn(-c4ccccc4)c3s2)nc1C,4%
12,Cc1cc(C2N=C(N)Nc3nc4ccccc4n32)c(C)n1-c1ccccc1Cl (stereo unspecified),2.7%
13,CCCCCC/C(=N/O)c1ccccn1,51.4% (active)
14,CCSC(SCC)[C@H](O)[C@@H](O)[C@H](O)[C@H](O)CO,11.2%
15,Nc1nnc(SCc2ccccc2Cl)s1,8.4%
16,CCOC(=O)CSc1nnc(-c2ccc(S(=O)(=O)N3CCC(C)CC3)cc2)o1,2%
17,CCCCSCCCNC(=O)CS(=O)Cc1nc(-c2cccc(C)c2)oc1C (stereo unspecified),-17.4%
18,Cc1ccc(CC2SC(=O)NC2=O)cc1Cl (stereo unspecified),-2.2%
19,CCOC(=O)CSC1=C(C#N)C(c2ccccc2OC)CC(=O)N1 (stereo unspecified),54.9% (active)
20,Cc1cc(C(=O)COC(=O)c2ccc3c(c2)OCO3)c(C)n1Cc1cccs1,-3.8%
21,COc1cc(C(=S)N2CCCC2)cc(Cl)c1O,-4%
22,O=C1N=c2ccccc2=C1c1sc(=S)n(CC2CCCO2)c1O (stereo unspecified),-0.5%
23,Cc1ccc(C)c(OCC(=O)Nc2ccc3c(c2)OCO3)c1,-6.1%
